Data from PubChem BioAssay AID1619 (SRMLSC, 2009).
Among all 220,000 compounds or so, about 830 (0.38%) were called active.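 The calls were made as follows: active = compound inhibiting the enzyme by more than half at any dose during confirmatory dose-response retesting; inconclusive = strong single-dose inhibitors picked by rank but not retested; inactive = the rest.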 Only a sample is shown. Results with a measured potency or affinity are listed apart.

biological target: Leucine aminopeptidase (Plasmodium falciparum (isolate 3D7)) (UniProt Q8IL11); test: P. falciparum M17LAP inhibitors, primary screen, biochemical, fluorogenic H-Leu-NHMec substrate, 1536-well (AID 1619); conditions: recombinant M17LAP, H-Leu-NHMec fluorogenic kinetic assay; at 30 µM; stronger effect = higher value;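 also: plate controls were full reaction with DMSO carrier for no effect and no enzyme background for full effect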
Sequence (Q8IL11 whole entry, looked up): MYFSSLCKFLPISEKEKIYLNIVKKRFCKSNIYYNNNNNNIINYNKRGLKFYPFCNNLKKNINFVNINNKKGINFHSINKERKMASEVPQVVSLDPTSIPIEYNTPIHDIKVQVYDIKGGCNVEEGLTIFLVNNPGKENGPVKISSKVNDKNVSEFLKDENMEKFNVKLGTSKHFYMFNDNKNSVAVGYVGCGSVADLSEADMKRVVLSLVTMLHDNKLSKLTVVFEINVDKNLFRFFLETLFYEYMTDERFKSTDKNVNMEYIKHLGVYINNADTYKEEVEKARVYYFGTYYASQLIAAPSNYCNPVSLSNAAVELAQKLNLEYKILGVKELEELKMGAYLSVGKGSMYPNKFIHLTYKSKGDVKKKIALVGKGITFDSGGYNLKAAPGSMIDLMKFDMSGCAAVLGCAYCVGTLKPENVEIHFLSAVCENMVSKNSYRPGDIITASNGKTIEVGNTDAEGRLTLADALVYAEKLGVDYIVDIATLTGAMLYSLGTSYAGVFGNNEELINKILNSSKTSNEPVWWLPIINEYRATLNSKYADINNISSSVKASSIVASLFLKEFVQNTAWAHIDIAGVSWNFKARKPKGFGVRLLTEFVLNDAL

inhibition, inactive:
Cc1ccc(C(=O)Nc2nc3ccc(S(C)(=O)=O)cc3s2)o1 48.6%
CCOc1cc(S(=O)(=O)NC2CCCCCC2)ccc1F 4.34%
Cc1nc(CSc2nnc(Nc3cccc(C)c3C)s2)cs1 22.7%
Cc1ccc(Nc2nnc(SCC(=O)c3ccc(Br)s3)s2)c(C)c1 27.2%
CCc1ccc(Nc2nnc(SCC(=O)N(C)C3CCS(=O)(=O)C3)s2)cc1 (centres undefined) 6.41%
Cc1cccc(Nc2nc3ccccc3s2)c1C 0.94%
Cc1cccc(Nc2nnc(SCC(=O)N(C)C3CCS(=O)(=O)C3)s2)c1C (centres undefined) 35%
O=C1CCCCC1Sc1nnc(Nc2ccccc2)s1 (centres undefined) 16.7%
Cc1ccc(Nc2nnc(SCC(=O)NC3CCS(=O)(=O)C3)s2)c(C)c1 (centres undefined) 9.77%
Cc1cccc(Nc2nnc(SCC3CCCCO3)s2)c1C (centres undefined) 13.4%
CCSc1ccc2cc(OC)ccc2[n+]1CC 2.2%
Cc1ccc(NC(=O)CNCc2ccccc2)cc1Br 1.6%
CCC(C)(C)n1nnnc1CN1CCN(C(c2ccccc2)c2ccccc2)CC1 7.37%
O=C1CSC2(CCCCC2)N1CCO 15.1%
O=S1(=O)CCC(NC(=S)NC2CCS(=O)(=O)C2)C1 (centres undefined) 1.24%
CCOCCCNC(=S)N1C2CCC1CC(NC(=O)NC13CC4CC(CC(C4)C1)C3)C2 (centres undefined) 2.02%
C=CC(=O)N=c1sc2ccccc2n1-c1ccccc1 -2.28%
c1ccc(-c2ccccc2OCCCN2CCCCCC2)cc1 -1.36%
Cc1cccc(NS(=O)(=O)c2cnc[nH]2)c1 -0.29%
CCCCN=C(C)C1=C(O)CSC1=O 12.4%
CC(C)c1ccc(Nc2nnc(SC3CCOC3=O)s2)cc1 (centres undefined) 32.8%
Cc1ccc(Nc2nnc(SCC3CCCCO3)s2)cc1 (centres undefined) 13.8%
Cc1cc(C)n(-c2ccc(C(=O)Nc3nnc(C4CC4)s3)cc2)n1 4.37%
COc1ccc(OC)c(NC(=O)c2ccc(CSc3nnc(C)s3)cc2)c1 -1.27%
N/C(=N\OC(=O)COc1ccc(Br)cc1Cl)c1ccccn1 -6.93%
O=C1C(C2=NC(c3ccccn3)C3C(=O)N(c4ccc(Cl)cc4Cl)C(=O)C23)=C(O)c2ccccc21 (centres undefined) 3.81%
O=C1C(C2=NC(c3ccccn3)C3C(=O)N(c4ccccc4)C(=O)C23)=C(O)c2ccccc21 (centres undefined) -11%
O=C(C1=NN(c2ccccc2)C2C(=O)N(c3ccc(Cl)cc3)C(=O)C12)c1ccccc1 (centres undefined) 4.99%
O=C1C(C2=NC(c3ccccn3)C3C(=O)N(c4ccc(OC(F)(F)F)cc4)C(=O)C23)=C(O)c2ccccc21 (centres undefined) -6.84%
O=C(NNC(=O)c1cccc2ccccc12)c1ccc(-c2ccccc2)cc1 -1.51%
CCCCOC(=O)c1ccc(NC(=O)C(=O)NCCN(C)C)cc1 4.81%
Cn1cnc([N+](=O)[O-])c1Oc1cccc(O)c1 -5.34%
Cc1cc(C)nc(SCC(=O)Nc2ccc(S(=O)(=O)Nc3ncccn3)cc2)n1 0.08%
Cc1noc(NS(=O)(=O)c2ccc(NC(=O)CSc3nc4ccccc4[nH]3)cc2)c1C -54.8%
Cc1cc(NS(=O)(=O)c2ccc(NC(=O)Nc3cccc(Cl)c3)cc2)no1 41%
Cc1noc(NS(=O)(=O)c2ccc(NC(=O)CSc3ncccn3)cc2)c1C -8.95%
O=C(CSc1nc2ccccc2s1)Nn1cnnc1 6.17%
Cc1cc(C)nc(NC(=O)CSc2nc3ccccc3s2)n1 -0.55%
Cc1cc(NS(=O)(=O)c2ccc(NC(=O)Nc3ccccc3)cc2)no1 53.6%
O=C(CSc1ccccc1)Nc1ccc(S(=O)(=O)Nc2ncccn2)cc1 4.72%
Cc1nn(-c2ccccc2)c(Cl)c1/C=C(\C#N)C(=O)NC(C)C 0.39%
COCc1cc(C)nc(N/N=C/c2ccc(Cl)c(Cl)c2)c1C#N -7.61%
O=[N+]([O-])c1ccc(Nc2c3ccccc3nc3ccccc23)cc1 -29.4%
Cc1ccc(NC(=O)CN2C(=O)N/C(=C\c3cccnc3)C2=O)cc1 2.33%
Cc1ccc(Cn2c(SCc3cccnc3)nc3c2c(=O)n(C)c(=O)n3C)cc1 5.09%
CC(=O)Nc1ccc(NC(=O)CN(c2cccc(C)c2)S(C)(=O)=O)cc1 1.19%
CCc1cccc(NC(=O)CCc2nc(-c3cccs3)no2)c1 17.6%
CCNC(=S)Nc1ccc(Cl)c([N+](=O)[O-])c1 -6.59%
NC(=O)CC(NC(=O)Cc1ccc(Br)cc1)c1ccc(NCc2ccc(F)c(F)c2)c([N+](=O)[O-])c1 (centres undefined) -2.21%
Cc1cc(C)nc(SCC(=O)Nc2ccc(S(=O)(=O)Nc3onc(C)c3C)cc2)n1 -13.9%
Cc1noc(NS(=O)(=O)c2ccc(NC(=O)CSc3n[nH]c(-c4ccccc4)n3)cc2)c1C -60.9%
Cc1noc(NS(=O)(=O)c2ccc(N/C=C/C(=O)c3ccc4c(c3)OCO4)cc2)c1C 36.4%
Cc1cc(C(=O)Nc2ccc(S(=O)(=O)Nc3onc(C)c3C)cc2)c(C)o1 -21.9%
Cc1cc(C)c(C(=O)Nc2ccc(S(=O)(=O)Nc3onc(C)c3C)cc2)c(C)c1 -10.6%
Cc1noc(NS(=O)(=O)c2ccc(N/C=C/C(=O)c3ccc(F)cc3)cc2)c1C 20.6%
CCSc1cnn(-c2ccccc2)c(=O)c1SCC 9.04%
Cc1ccc(C(=O)O)cc1NC(=O)C1CCCN1S(=O)(=O)c1cccc2nsnc12 (centres undefined) -2.3%
CC(=O)Nc1ccccc1OCC(=O)NC(C)c1ccc(F)cc1 (centres undefined) 7.52%
CCOC(=O)c1oc2ccccc2c1NC(=O)c1ccc(S(=O)(=O)N2CCCC2)cc1 -6.8%
S=c1[nH]nc(-c2cc(-c3ccccc3)n[nH]2)n1/N=C/c1ccc(Cl)cc1 1.35%
O=C(Nc1ccc(Cl)cc1)c1csc(-c2ccccc2)n1 -10.4%
CC(C)OC(=O)/C(C#N)=C/c1cn(C)c2ccccc12 -3.85%
CC(=O)N1CCC2(CC1)C(C#N)=C(N)Oc1n[nH]c(C)c12 8.86%
COCc1[nH]nc2c1C1(CCSCC1)C(C#N)=C(N)O2 11.4%
CC(=O)N1CCC2(CC1)C(C#N)=C(N)Oc1n[nH]c(C(F)(F)F)c12 -15.9%
Cc1ccc(SCc2[nH]nc3c2C2(C(=O)Nc4ccc(F)cc42)C(C#N)=C(N)O3)cc1 (centres undefined) 10.5%
CCCC(=O)Nc1ccc(C(=O)NN2C(=O)c3ccccc3C2=O)cc1 -2.16%
O=C(c1ccccn1)N(Cc1ccco1)C1(C(=O)NC2CCCCC2)CCCCC1 1.03%
CC1CCCCN1CC(=O)Nc1cc(S(=O)(=O)N2CCOCC2)ccc1N1CCCC1 (centres undefined) 4.92%
Cc1ccc(NC(=O)N2CCCCC2)cc1NC(=O)N1CCCCC1 -2.13%
CC1(C)CC(CC(=O)NNc2nc(-c3ccccc3)cs2)C(=O)O1 (centres undefined) 12.7%
CC1CC(CC(=O)NNc2nc(-c3ccccc3)cs2)C(=O)O1 (centres undefined) 12.5%
C/C(CC1CC(COCC(C)C)OC1=O)=N\Nc1nc(-c2ccccc2)cs1 (centres undefined) 10.7%
CC1CC(CC(=O)Nc2nc(-c3ccccc3)cs2)C(=O)O1 (centres undefined) 2.05%
O=C(CN(Cc1ccco1)S(=O)(=O)c1ccccc1)N/N=C/c1ccccc1C(=O)O 38.3%
CCOc1cc(C(=O)OCC(=O)Nc2cc(C)on2)ccc1OCC(C)C -3.97%
Cc1ccccc1NC(=O)Cn1nnc(-c2ccc(N3CCOCC3)cc2)n1 2.77%
COc1ccccc1N(CC(=O)Nc1cc(C)on1)S(=O)(=O)c1ccc(Cl)cc1 -0.47%
NC(=O)[C@@H]1CCCN1Cc1nc(-c2cccs2)no1 -3.71%
CCOC(=O)/C(C#N)=C/C=C1\C=Cc2ccccc2N1CC 1.1%
CCOC(=O)/C(C#N)=C\c1ccc(CC)s1 14.8%
CCCCCCN1C=CC(=C/C=C(\C#N)C(=O)OCC)C=C1 -2.08%
CCOC(=O)/C(C#N)=C/C=C1/C=CC=CN1C 20%
CCCN1C=CC(=CC=C(C#N)C#N)C=C1 40.8%
CCOC(=O)/C(C#N)=C\N(C)C 5.6%
CCOC(=O)/C(C#N)=C/N=c1ccc(C)cn1C 12.6%
C=CCN1C=C/C(=C\C=C(C#N)C#N)c2ccccc21 -9.06%
CCOC(=O)c1nnn(-c2nonc2-n2cccc2)c1CCl 7.36%
COC(=O)CN(c1ccccc1OC)S(=O)(=O)c1ccccc1 -2.64%
Cc1ccc(C)c(NC2=C(Cl)C(=O)OC2OC(C)C)c1 (centres undefined) -15.8%
CC(=O)N1CCC(N(C(=O)Nc2ccc(F)cc2)C2CCCC2)CC1 11%
CC(C)(C)c1ccc(C(=O)c2c[nH]c(C(=O)NCC3CCCO3)c2)cc1 (centres undefined) -3.09%
NC(=O)c1ncc(C(F)(F)F)cc1Oc1cccc(C(F)(F)F)c1 -2.19%
Cc1cc(C)nc(NC(=O)C2c3ccccc3Oc3ccccc32)n1 5.07%
